For 10 molecules, growth inhibition results are on record in PubChem BioAssay (NCI).

Several values for one entry are separate records, joined by “and”; a condition that tells them apart may be missing. Equal values may be shown once. This is part of a sample that, as a whole, favours compounds with a hit. Of some 79,000 tested, about 15% had one in any assay. Unmarked numbers belong to inactive results. Activity calls are given as the source filed them. Rule as the data show it: active = growth inhibition above about 70%; inactive = the rest.

Assay [1] is described as follows: NCI Yeast Anticancer Drug Screen. Data for the rad50 strain (AID 155).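 Also: 0% = growth of vehicle-only cultures of the same strain.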 Conditions: S. cerevisiae rad50 strain growth inhibition, hits give high values. The procedure, abridged: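 Cells are treated with compound, grown, and their growth is then scored against vehicle-only cultures of the same repair-deficient yeast strain.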
Assay [2] is described as follows: NCI Yeast Anticancer Drug Screen. Data for the mec2-1 strain (AID 157). Conditions: S. cerevisiae mec2-1 strain, hits give high values. The procedure, abridged: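 Test agents were screened against the mec2-1 yeast strain, with defined DNA repair or cell cycle alteration. Growth was scored as inhibition against vehicle-only controls.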
Assay [3] in a line: NCI Yeast Anticancer Drug Screen. Data for the sgs1 mgt1 strain (AID 161).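 Also: 0% = growth of cultures given vehicle only.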 Conditions: S. cerevisiae sgs1 mgt1 strain, hits give high values. The procedure, abridged: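 Read-out: growth inhibition vs vehicle controls. Cells: mutant yeast strain deficient in DNA damage repair.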
Assay [4] is described as follows: NCI Yeast Anticancer Drug Screen. Data for the cln2 rad14 strain (AID 165).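 Also: 0% = growth equal to vehicle treated cultures.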 Conditions: S. cerevisiae cln2 rad14 strain, hits give high values. The procedure, abridged:
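Growth of compound-exposed yeast (cln2 rad14 genotype) measured and expressed as inhibition relative to vehicle.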

The nature of assay [5]: NCI Yeast Anticancer Drug Screen. Data for the bub3 strain (AID 167). Conditions: S. cerevisiae bub3 mutant strain, hits give high values. The essentials: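 Part of a panel of yeast mutants defective in DNA damage repair or cell cycle regulation. Each strain is grown with compound, and inhibition is calculated relative to solvent-treated cultures.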
A short description of assay [6]: NCI Yeast Anticancer Drug Screen. Data for the mlh1 rad18 strain (AID 175). Conditions: S. cerevisiae mlh1 rad18 strain growth inhibition, hits give high values. The essentials: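 In this whole-cell yeast screen, a strain with altered DNA damage repair is challenged with compound, and its growth is measured against matched vehicle-treated controls.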
Setting [7] is: at 5.0 µM (retest, dose inferred, filed as 0.5).
Where [8] appears, read: at 50.0 µM (retest, dose inferred, filed as 5.0).

For `CC(=O)Nc1cccc2cc(O)ccc12`, the growth inhibition in assay [1] (at 50.0 µM) is 16.8% and 18.5% and 17%; in assay [2] (at 50.0 µM), -5.9% and 4.7% and -9.55%; in assay [3] (at 50.0 µM), -2.2% and -3.8% and 10.3%; in assay [4] (at 50.0 µM), -11.6% and -20.1% and 11.6%; in assay [5] (at 50.0 µM), -11.8% and -11.7% and -4.3%; in assay [6] (at 50.0 µM), 23.2% and 18.1% and 22.8%.

For the molecule `Cn1c2c(c3ccccc31)CCN1C[C@@H]3CCCC[C@H]3C[C@@H]21`, the growth inhibition is 0% in assay [1] (setting [7]); 55% in assay [1] (setting [8]); 65% in assay [1] (at 50.0 µM); -2% in assay [3] (setting [7]); -1% in assay [3] (setting [8]); 74.4% (active) in assay [3] (at 50.0 µM). The growth inhibition was 6% in assay [4] (setting [7]); -6% in assay [4] (setting [8]); -58.1% in assay [4] (at 50.0 µM); 2% in assay [5] (setting [7]); 0% in assay [5] (setting [8]); 62.5% in assay [5] (at 50.0 µM). The growth inhibition in assay [6] (setting [7]) is 0%; in assay [6] (setting [8]), 25%; in assay [6] (at 50.0 µM), 30.1%.

With `CCCCCCCC/C=C1\CCC(CN(C)C)C1=O` (configuration not stated), the growth inhibition in assay [2] (setting [7]) is -35%; in assay [2] (setting [8]) it was 99% (active); in assay [2] (at 50.0 µM), 93.2% (active); in assay [3] (setting [7]) it was -13%; in assay [3] (setting [8]), 97% (active); in assay [3] (at 50.0 µM) it was 90.7% (active). Besides, the growth inhibition in assay [4] (setting [7]) was 8%; in assay [4] (setting [8]), 95% (active); in assay [4] (at 50.0 µM), 89.5% (active); in assay [5] (setting [7]), -23%; in assay [5] (setting [8]) it was 98% (active); in assay [5] (at 50.0 µM), 89.6% (active). Further, the results for the growth inhibition in assay [6] (setting [7]), in assay [6] (setting [8]) and in assay [6] (at 50.0 µM) were -19%, 97% (active) and 89.1% (active), respectively.

For the molecule `CC#CS(=O)(=O)c1ccccc1`, the growth inhibition in assay [2] (setting [7]) was -1%; in assay [2] (setting [8]), 52%; in assay [2] (at 50.0 µM) it was 85.5% (active); in assay [3] (setting [7]), 10%; in assay [3] (setting [8]) it was 81% (active); in assay [3] (at 50.0 µM), 80.7% (active). The growth inhibition in assay [4] (setting [7]) is 3%; in assay [4] (setting [8]), 23%; in assay [4] (at 50.0 µM) it was 13.9%; in assay [5] (setting [7]), 0%; in assay [5] (setting [8]), 19%; in assay [5] (at 50.0 µM) it was 6.35%. Also, the growth inhibition in assay [6] (setting [7]) was 36%; in assay [6] (setting [8]), 87% (active); in assay [6] (at 50.0 µM), 66.6%.

`O=C(c1ccc([N+](=O)[O-])cc1)N1CCCSC1=S`: the growth inhibition in assay [2] (setting [7]) was -7%; in assay [2] (setting [8]) it was 12%; in assay [2] (at 50.0 µM) it was 22.2%; in assay [3] (setting [7]) it was 10%; in assay [3] (setting [8]) it was 21%; in assay [3] (at 50.0 µM), 31.6%. For the same molecule, the growth inhibition in assay [4] (setting [7]) was 21%; in assay [4] (setting [8]), 27%; in assay [4] (at 50.0 µM) it was 27.2%; in assay [5] (setting [7]), 6%; in assay [5] (setting [8]), 11%; in assay [5] (at 50.0 µM) it was 16%. Besides, the growth inhibition in assay [6] (setting [7]) was 11%; in assay [6] (setting [8]), 31%; in assay [6] (at 50.0 µM), 60.5%.

Take `O=C(O)C1C2CC3C(OC(=O)C31)C2Br` (configuration not stated): the growth inhibition is 11.9% and 4.1% and 9.9% in assay [1] (at 50.0 µM); 2.75% and 16.8% and -4.3% in assay [2] (at 50.0 µM); -22.2% and 2.5% and 6.9% in assay [3] (at 50.0 µM); -24.1% and -98.7% and -25.1% in assay [4] (at 50.0 µM); -47.9% and 10.9% and 11.8% in assay [5] (at 50.0 µM); 11.2% and 18.6% and 32% in assay [6] (at 50.0 µM).

Take `CC(C)Cc1ncc(CC(C)C)n(O)c1=O`: the growth inhibition was 26% in assay [2] (setting [7]); 98% (active) in assay [2] (setting [8]); 87.8% (active) in assay [2] (at 50.0 µM); 41% in assay [3] (setting [7]); 97% (active) in assay [3] (setting [8]); 91% (active) in assay [3] (at 50.0 µM). For the same molecule, the growth inhibition in assay [4] (setting [7]) is -6%; in assay [4] (setting [8]), 97% (active); in assay [4] (at 50.0 µM) it was 81.3% (active); in assay [5] (setting [7]) it was 10%; in assay [5] (setting [8]), 99% (active); in assay [5] (at 50.0 µM), 89.5% (active). Besides, the figures for the growth inhibition in assay [6] (setting [7]), in assay [6] (setting [8]) and in assay [6] (at 50.0 µM) were 61%, 98% (active) and 89.9% (active), respectively.

As for `C/C(=N\NC(=S)N1CCN(c2ccccn2)CC1)c1ncccn1`, the growth inhibition in assay [2] (setting [7]) was -20%; in assay [2] (setting [8]), -10%; in assay [2] (at 50.0 µM) it was 49.9%; in assay [3] (setting [7]), -7%; in assay [3] (setting [8]), -13%; in assay [3] (at 50.0 µM), 45.9%. Besides, the growth inhibition was -2% in assay [4] (setting [7]); 7% in assay [4] (setting [8]); 83.2% (active) in assay [4] (at 50.0 µM); -10% in assay [5] (setting [7]); -9% in assay [5] (setting [8]); 93.6% (active) in assay [5] (at 50.0 µM). Moreover, the growth inhibition in assay [6] (setting [7]) is -3%; in assay [6] (setting [8]), 10%; in assay [6] (at 50.0 µM), 86% (active).

As for `Nc1cc2c(c[n+](CCCCCCCCCC[n+]3cc4c5ccccc5c(N)cc4c4ccccc43)c3ccccc23)c2ccccc12`, the growth inhibition in assay [2] (setting [7]) is 36%; in assay [2] (setting [8]) it was 96% (active); in assay [2] (at 50.0 µM), 91.8% (active); in assay [3] (setting [7]), 56%; in assay [3] (setting [8]), 95% (active); in assay [3] (at 50.0 µM), 85% (active). The growth inhibition is 16% in assay [4] (setting [7]); 92% (active) in assay [4] (setting [8]); 87.8% (active) in assay [4] (at 50.0 µM); 58% in assay [5] (setting [7]); 95% (active) in assay [5] (setting [8]); 81% (active) in assay [5] (at 50.0 µM). The values for the growth inhibition in assay [6] (setting [7]), in assay [6] (setting [8]) and in assay [6] (at 50.0 µM) were 63%, 95% (active) and 83.6% (active), respectively.

With `COc1cccc2c1C(=O)c1c(O)c(COC3CC(N)C(O)C(C)O3)cc(O)c1C2=O` (configuration not stated), the growth inhibition in assay [1] (setting [7]) was 14%; in assay [1] (setting [8]), 89% (active); in assay [1] (at 50.0 µM), 96.7% (active); in assay [3] (setting [7]), 13%; in assay [3] (setting [8]), 80% (active); in assay [3] (at 50.0 µM), 99.3% (active). Further, the growth inhibition is 3% in assay [4] (setting [7]); 42% in assay [4] (setting [8]); 50.6% in assay [4] (at 50.0 µM); 7% in assay [5] (setting [7]); 40% in assay [5] (setting [8]); 98% (active) in assay [5] (at 50.0 µM). Moreover, the growth inhibition was 12% in assay [6] (setting [7]), 53% in assay [6] (setting [8]) and 98.3% (active) in assay [6] (at 50.0 µM).
